# Compound activity as filed in PubChem.
# This is a sample that favours compounds with a hit; in the whole collection about 12% have one here.
# PLK1 PBD block: blocks phosphopeptide binding to human PLK1 polo-box domain; P53350; Plk1 PBD binding of FITC phosphopeptide, fluorescence polarization; Potency, µM, inactives show max response, negative = inhibition, most hits filed as inhibitors; hit rate 2.8% among 360,000; AID 720504; also: potency is read from the fitted curve at half-maximal effect; series mostly up to about 57 µM; % is scaled to controls: 0 for no effect and ±100 for the full control effect; nearly all actives have a fitted effect of over 65% in size
# HP1b binding inh: inhibitors of HP1-beta chromodomain binding to methylated histone tails; P83916; Potency, µM (titrated, usually from 114 µM), without a hit: at the highest dose activity change, negative = inhibition, hits mostly inhibitors; AlphaScreen HP1-beta / biotin-H3K9me3 peptide binding; hit rate 0.56% among 390,000; also: potency is read from the fitted curve at half-maximal effect; nearly all actives have a fitted effect of over 70% in size
# Target sequence (P83916 whole entry, looked up): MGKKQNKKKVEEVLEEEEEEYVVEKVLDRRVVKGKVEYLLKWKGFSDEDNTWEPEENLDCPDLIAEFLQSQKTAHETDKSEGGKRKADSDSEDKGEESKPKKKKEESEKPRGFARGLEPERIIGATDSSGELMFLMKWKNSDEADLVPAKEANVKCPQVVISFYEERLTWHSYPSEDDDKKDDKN
#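 Compound inhibition of the preformed complex between 50 nM HP1-beta and 50 nM biotinylated H3K9me3 peptide was read by AlphaScreen. Buffer was PBS pH 7.4 with 0.01% Tween-20. Incubations ran 30 min at room temperature, with 10 ug/mL donor/acceptor beads.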
# PI5P4Ka inh: PI5P4K alpha (human) kinase inhibition. P48426. PI5P4Kalpha enzyme, ADP-Glo luminescence, 60 min; stronger effect = lower value. max response, %. hit rate 1.2% among 330,000; active = max response of -50% or lower; inconclusive = between -30% and -50%; inactive = -30% or higher; also: value at the top dose of about 77 µM; % is scaled to controls: 0 for no effect and ±100 for the full control effect
# Target sequence (P48426 whole entry, looked up): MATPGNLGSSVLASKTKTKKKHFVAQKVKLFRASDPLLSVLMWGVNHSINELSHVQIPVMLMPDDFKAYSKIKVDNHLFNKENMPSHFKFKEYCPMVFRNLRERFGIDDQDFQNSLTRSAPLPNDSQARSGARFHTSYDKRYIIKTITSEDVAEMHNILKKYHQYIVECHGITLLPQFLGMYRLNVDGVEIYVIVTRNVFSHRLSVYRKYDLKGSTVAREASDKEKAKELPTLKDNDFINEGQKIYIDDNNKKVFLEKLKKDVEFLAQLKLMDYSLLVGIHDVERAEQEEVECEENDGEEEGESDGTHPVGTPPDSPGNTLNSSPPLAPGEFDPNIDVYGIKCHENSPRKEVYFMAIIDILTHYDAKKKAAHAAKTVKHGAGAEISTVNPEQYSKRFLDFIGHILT
#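 Single end-point luminescence (ADP-Glo) quantified ADP from PI5P4Kalpha turnover; ATP 5 microM final, 1 h at RT, 0.1% CHAPS and 0.28 mM EGTA in HEPES pH 7.4.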
# BAZ2B inh: BAZ2B (human) inhibition. Q9UIF8. AlphaScreen BAZ2B-H3K14Ac peptide displacement. Potency, µM (top dose mostly 114 µM), inactives show at the highest dose activity change, negative = inhibition, most hits filed as inhibitors. AID 504333. hit rate 4.4% among 360,000; also: potency is read from the fitted curve at half-maximal effect; % is scaled to controls: 0 for no effect and ±100 for the full control effect; nearly all actives have a fitted effect of over 60% in size
#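 BAZ2B 50 nM plus b-H3(5-23)K14Ac 50 nM, PBS pH 7.4/0.01% Tween-20, 30 min RT; compound added (max 110 uM), 30 min RT; streptavidin donor/Ni-chelate acceptor beads 10 ug/mL final, 20 min dark; AlphaScreen read.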
# G9a block: inhibitors of human histone lysine methyltransferase G9a | G9a H3K9 monomethylation, AlphaScreen, 2 h | Potency, µM (titrated, usually from 102 µM), for the others: top-dose activity, negative = inhibition, usual class: inhibitors | Q96KQ7 | hit rate 8.8% among 350,000; also: potency is read from the fitted curve at half-maximal effect; % is scaled to controls: 0 for no effect and ±100 for the full control effect; nearly all actives have a fitted effect of over 75% in size
#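 Using a bead-based AlphaScreen, monomethylated H3K9 product from 2 h room-temperature reactions (G9a 20 nM, peptide 500 nM, SAM 20 uM) was detected with 0.5 ug/mL rabbit anti-H3K9me1 antibody.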
# JMJD2A Tudor: JMJD2A Tudor domain (human) inhibition; AlphaScreen JMJD2A-Tudor / H3K4me3 peptide binding; O75164; Potency, µM (doses to about 114 µM), inactives show at the highest dose activity change, negative = inhibition, hits mostly inhibitors; hit rate 4.4% among 390,000; also: potency is read from the fitted curve at half-maximal effect; % is scaled to controls: 0 for no effect and ±100 for the full control effect; nearly all actives have a fitted effect of over 50% in size
# Active calls of the source: *; u = inconclusive; x = no result shown; [ ] = dose if it differs, or a comment. Unless noted, calls follow the shape of the dose curve; as a rule, active = well fitted curve in the direction sought with a large enough effect; inconclusive = small, poorly fitted or top-dose-only effect, or another doubt; inactive = no such curve, though single readings can be large; an effect the other way counts as inactive or inconclusive.
SMILES,PLK1 PBD block,HP1b binding inh,PI5P4Ka inh,BAZ2B inh,G9a block,JMJD2A Tudor
COc1cccc(CNc2nc3ccccc3c3nc(-c4cccc(C)c4)nn23)c1,x,51.4%,x,8.0%,13.5%[59 µM],1.5%
Clc1cccc(N/N=C(\Cc2nc3ccccc3[nH]2)c2ccccc2)c1,-10.8%,2.3%,6.9,-28.9%,25.1µM*,u
CC(=O)Nc1ccc(/C=N/Nc2nncc3ccccc23)cc1,-10.1%,9.0%,-11.0,-16.5%,30.0%[0.501 µM],-16.6%
CCc1ccc(NC(=O)C(=O)NCC(c2cccnc2)N2CCOCC2)cc1 (stereo unspecified),x,-5.0%,x,u,u,-30.6%
Cc1ccc(-n2c(C)cc(C(=O)CN3CCOCC3)c2C)cc1C,-9.0%,9.3%,-0.3,-33.3%,-32.8%,-35.0%
COc1ccc(N2CCN(C(=O)CSc3c4c(nc5ccc(Cl)cc35)CCCC4)CC2)cc1,x,-26.5%,x,x,11.2µM*,22.4µM*
COC(=O)c1[nH]c2ccccc2c1NC(=O)CN1CCN(c2cccc(OC)c2)C(C)C1 (stereo unspecified),-10.4%,u,3.1,u,11.7%[2.33 µM],15.8µM*
O=C(CSc1cccc[n+]1[O-])c1cc2ccccc2o1,26.7µM*,36.4%,-0.5,u,u,-35.2%
Cc1cccc(Cn2c(N3CCN(C)CC3)nc3c2c(=O)n(C)c(=O)n3C)c1,-12.7%,16.6%,-0.3,-36.7%,20µM*,-12.9%
CCCC(=O)NNc1cc(=O)c2c(=O)n(C)c(=O)n(C)c2[nH]1,-2.2%,0.3%,0.6,-9.8%,7.5%[59 µM],u
CC(=O)NCC(=O)OCC(=O)c1ccccc1,-2.0%,21.0%,x,1.7%,-4.7%[59 µM],-11.0%
CC1CN(C(=O)/C(=C/c2ccco2)NC(=O)c2ccccc2)CC(C)O1 (stereo unspecified),-3.6%,0.3%,-6.5,-2.9%,35.5µM*,-10.6%
Cn1cccc1C(=O)NC(=O)CSc1cccc[n+]1[O-],-9.3%,12.5%,-13.5,-36.7%,28.2µM*,-10.4%
O=C(NC1CCCCCCC1)c1ccccc1O,21.2µM*,17.5%,-3.1,2.0%,13.6%,-1.4%[11.4 µM]
CCOP(=O)(OCC)C(Nc1cccc([N+](=O)[O-])c1)c1ccc(N(C)C)cc1 (stereo unspecified),-5.4%,u,8.2,39.8µM*,u,50.1µM*
CCOP(=O)(O)c1ccccc1OCCOc1ccccc1P(=O)(O)OCC,-6.5%,81.1%,x,u,44.7µM*,-16.7%
CCOCCCNC(=O)CNC(=S)N(Cc1ccc(C)cc1)Cc1ccco1,-21.2%,-13.3%,-0.8,-38.4%,10µM*,-23.2%
CC1CSc2nc3sc4c(c3c(=O)n21)CCCC4 (stereo unspecified),u,41.8%,-13.6,-2.3%,20µM*,-30.3%
O=C(O)/C=C\c1cc2c(cc1[N+](=O)[O-])OCO2,-0.8%,26.3%,u,-14.0%,u,-6.2%
CSc1nnc(N2C(=O)C(O)=C(C(=O)c3ccc(C)o3)C2c2ccc(C)cc2)s1 (stereo unspecified),-10.4%,1.8%,-8.4,u,-3.5%[0.501 µM],-14.4%
CSc1ccc(Cl)c(C(=O)N(C)CC(=O)Nc2ccc(N3CCOCC3)cc2)c1,-0.1%,24.6%,-8.9,-2.8%,35.5µM*,-28.1%
C=CCn1c(SCC(=O)c2ccc(O)c(O)c2)nnc1-c1ccccc1OC,2.3%,26.2%,-7.6,50.1µM*,5.01µM*,u
COc1ccc(NC(=O)c2nc(S(C)(=O)=O)ncc2N(Cc2ccc(C)cc2)Cc2ccco2)cc1Cl,x,27.6%,x,-25.8%,-34.0%[59 µM],-14.6%
COc1ccc(CC(=O)OC(C)C(=O)c2ccc(C)cc2)cc1 (stereo unspecified),-1.6%,194.0%,-0.5,99.6%,x,78.8%
Cc1nn(-c2ccccc2)nc1C(=O)Nc1cccc(C(=O)NC2CC2)c1,-6.6%,x,1.7,x,x,x
SMILES,PLK1 PBD block,HP1b binding inh,PI5P4Ka inh,BAZ2B inh,G9a block,JMJD2A Tudor
CCOc1ccc(C(=O)N/N=C/c2ccc(-c3ccc(S(=O)(=O)Nc4ncccn4)cc3)o2)cc1,-21.1%,-6.3%,x,79.4µM*,-7.3%[12.7 µM],89.1µM*
Cc1cc(C)n2c(SCC(=O)Nc3ccccc3)nnc2n1,-15.9%,60.4%,0.1,-4.2%,11.2%,-4.9%
O=C(Nc1cccc(-c2ccc(N3CCCCC3)nn2)c1)c1ccc(Br)o1,-5.7%,7.0%,-21.4,-6.2%,28.2µM*,-15.2%
O=[N+]([O-])c1ccccc1N/N=C\c1ccccc1F,-6.4%,-18.5%,5.7,u,x,u
CS(=O)(=O)c1ccc(SCC(=O)NC2CCS(=O)(=O)C2)c([N+](=O)[O-])c1 (stereo unspecified),-23.5%,17.1%,-5.6,-9.4%,31.6µM*,0.7%
CC(=O)N1N=C(c2ccc(Br)cc2)CC1c1cccc([N+](=O)[O-])c1 (stereo unspecified),-7.9%,x,0.5,x,x,x
COc1cccc(OC)c1OCCCN1CCOCC1,2.4%,u,-0.6,50.1µM*,u,2.51µM*
O=C(CCS(=O)(=O)c1nc(-c2ccc3c(c2)OCO3)cc(C(F)(F)F)n1)Nc1ccc(F)c(Cl)c1,x,38.0%,x,4.2%,2.8%[59 µM],-8.2%
O=C(N/C(=C/c1ccco1)C(=O)N1CCCCCC1)c1ccccc1,-6.9%,-15.2%,-2.8,1.7%,44.7µM*,-16.4%
CC(C)c1ccc(NC(=O)c2cnc3sc(N4CCCC4)nn3c2=O)cc1,x,55.1%,x,5.0%,11.6%[59 µM],-3.0%
COc1ccc(CNC(=O)c2cn(Cc3ccc(OC(C)=O)cc3)c(=O)s2)cc1,-9.5%,x,-0.8,x,x,x
CCN(CC)c1ccc(/C=N/N2CCN(c3ccccn3)CC2)cc1,-1.5%,-2.6%,8.7,-6.3%,56.2µM*,-13.9%
Cc1ccc(C(=O)NCC(c2cccs2)S(=O)(=O)c2cccs2)cc1 (stereo unspecified),x,32.0%,x,3.2%,0.3%[59 µM],-7.5%
CC(=O)c1ccc(NC(=O)C2CC2c2ccccc2)cc1 (stereo unspecified),u,6.2%,-27.2,x,x,-7.2%
CC1CCc2c(sc3[nH]c(=S)n(C)c(=O)c23)C1 (stereo unspecified),10.6µM*,u,-27.7,5.0%,3.55µM*,u
CCOC(=O)N1CCN(C(=O)NC2CCCCC2)CC1,-0.8%,19.8%,-1.3,11.0%,-8.6%[0.0925 µM],-2.9%
CCNc1nc(NCC)n2c(SCC(=O)Nc3ccc(F)cc3)nnc2n1,-13.2%,9.9%,-10.9,u,u,-17.8%
